Laboratory results from PubChem BioAssay (NCATS).
Inconclusive results are not listed. Activity calls are given as the source filed them. Calls come from the whole dose curve; as a rule, active = well fitted curve in the direction sought with a large enough effect; inconclusive = small, poorly fitted or top-dose-only effect, or another doubt; inactive = no such curve, though single readings can be large; an effect the other way counts as inactive or inconclusive.

Experiments:
[1] = tested on: CRL-7250; assay: Cytotoxic Profiling of Annotated Libraries Using Quantitative High-Throughput Screening (AID 1296008); conditions: Five cell lines viability, CellTiter-Glo ATP luminescence, 48-72 h; max response: active compounds read low; note: nearly all actives have a fitted effect of over 60% in size; for max response: % is set by controls: 0 for no effect and ±100 for the full control effect
Procedure, shortened: (§1)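 Cells exposed to compounds for 48 or 72 hr at 37 degrees Celsius. Viability read as ATP-coupled luminescence with CellTiter-Glo after 10 min at room temperature.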

[2] = tested on: HEK293; assay: as above; conditions: Five cell lines viability, CellTiter-Glo ATP luminescence, 48-72 h; max response: active compounds read low
Procedure, shortened: as §1

[3] = tested on: HaCat; assay: as above; conditions: Five cell lines viability, CellTiter-Glo ATP luminescence, 48-72 h; max response: active compounds read low
Procedure, shortened: as §1

[4] = tested on: KB-3-1; assay: as above; conditions: Five cell lines viability, CellTiter-Glo ATP luminescence, 48-72 h; max response: active compounds read low
Procedure, shortened: as §1

[5] = tested on: NIH3T3; assay: as above; conditions: Five cell lines viability, CellTiter-Glo ATP luminescence, 48-72 h; max response: active compounds read low
Procedure, shortened: as §1

[6] = tested on: HACAT; assay: qHTS assay to identify novel small-molecules to repurpose for Merkel cell carcinoma treatment (AID 1296009); conditions: MCC and control cell lines, CellTiter-Glo viability, 72 h; at 44.8 µM (top of the series) unless noted; note: nearly all actives have a fitted effect of over 60% in size
Procedure, shortened: (§2)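 Dose-response viability screen; 72 hr exposure at 37 degree celsius; CellTiter-Glo added, 10 min room temperature, luminescence read; RLUs scaled between no-cell and DMSO wells.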

[7] = tested on: NIH3T3; assay: as above; conditions: MCC and control cell lines, CellTiter-Glo viability, 72 h; at 44.8 µM (top of the series) unless noted
Procedure, shortened: as §2

[8] = tested on: C33A; assay: Primary qHTS to identify gynecologic anti-cancer compounds using libraries of approved drugs and bioactive compounds (AID 1345084); conditions: Gynecologic cancer cell panel viability, ATPlite luminescence, 48 h; series mostly up to 57.5 µM; note: % is set by controls: 0 for no effect and ±100 for the full control effect; nearly all actives have a fitted effect of over 55% in size
Procedure, shortened: (§3)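 ATP-based viability (ATPlite), 1,000 cells/well, 16 h pre-incubation, 48 h compound at 37 C, 5% CO2, 15 min RT before read.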

[9] = tested on: CAOV3; assay: as above; conditions: Gynecologic cancer cell panel viability, ATPlite luminescence, 48 h; series mostly up to 57.5 µM
Procedure, shortened: as §3

[10] = tested on: CASKI; assay: as above; conditions: Gynecologic cancer cell panel viability, ATPlite luminescence, 48 h; series mostly up to 57.5 µM
Procedure, shortened: as §3

[11] = tested on: Es-2; assay: as above; conditions: Gynecologic cancer cell panel viability, ATPlite luminescence, 48 h; series mostly up to 57.5 µM
Procedure, shortened: as §3

[12] = tested on: HeLa; assay: as above; conditions: Gynecologic cancer cell panel viability, ATPlite luminescence, 48 h; series mostly up to 57.5 µM
Procedure, shortened: as §3

[13] = tested on: Hek293T; assay: as above; conditions: Gynecologic cancer cell panel viability, ATPlite luminescence, 48 h, control line for the selectivity index; series mostly up to 57.5 µM
Procedure, shortened: as §3

[14] = tested on: JEG-3; assay: as above; conditions: Gynecologic cancer cell panel viability, ATPlite luminescence, 48 h; series mostly up to 57.5 µM
Procedure, shortened: as §3

[15] = tested on: OV90; assay: as above; conditions: Gynecologic cancer cell panel viability, ATPlite luminescence, 48 h; series mostly up to 57.5 µM
Procedure, shortened: as §3

[16] = tested on: PA-1; assay: as above; conditions: Gynecologic cancer cell panel viability, ATPlite luminescence, 48 h; series mostly up to 57.5 µM
Procedure, shortened: as §3

COc1ccc(/C=C/C(=O)O[C@@H]2[C@@H](O[C@@H]3O[C@H](CO)[C@@H](O)[C@H](O)[C@H]3O)[C@@H](O)[C@H](O[C@H]3C4C=CO[C@@H](O[C@@H]5O[C@H](CO)[C@@H](O)[C@H](O)[C@H]5O)C4[C@@]4(CO)O[C@@H]34)O[C@H]2C)cc1 (stereo not given in full)
inactive: max response [1] -8.31% | max response [2] -3.69% | outcome [3] | max response [4] -1.62% | outcome [5] | outcome [6] inactive [at 9.27 µM] | outcome [7] inactive [at 9.27 µM] | activity change, negative = cytotoxicity [8] -3.09% [at 11.6 µM] | activity change, negative = cytotoxicity [9] -4.58% [at 11.6 µM] | activity change, negative = cytotoxicity [10] 6.26% [at 11.6 µM] | activity change, negative = cytotoxicity [11] 3.1% [at 11.6 µM] | activity change, negative = cytotoxicity [12] 5.69% [at 11.6 µM] | activity change, negative = cytotoxicity [13] 2.2% [at 11.6 µM] | activity change, negative = cytotoxicity [14] 7.02% [at 11.6 µM] | activity change, negative = cytotoxicity [15] 9.16% [at 11.6 µM] | activity change, negative = cytotoxicity [16] -1.37% [at 11.6 µM]

CC(=O)OC[C@]12[C@@H](OC(=O)c3ccoc3)C[C@@H]3[C@@H](OC(C)=O)[C@]1(OC3(C)C)[C@@](C)(O)C[C@H](OC(=O)c1ccoc1)[C@@H]2OC(=O)c1ccoc1
inactive: max response [1] -3.29% | max response [2] -2.85% | outcome [3] | max response [4] 2.58% | outcome [5] | outcome [6] inactive [at 17.4 µM] | outcome [7] inactive [at 17.4 µM] | Potency [8] | Potency [9] | outcome [10] | Potency [11] | Potency [12] | Potency [13] | Potency [14] | Potency [15] | Potency [16]

CC1=C2CC(O)(C(C)(C)O)C(O[C@@H]3O[C@H](CO)[C@@H](O)[C@H](O)[C@H]3O)CC(C)C2CC1=O (stereo not given in full)
inactive: max response [1] 2.9% | max response [2] -24.8% | outcome [3] | max response [4] 7.73% | outcome [5] | outcome [6] inactive [at 17.4 µM] | outcome [7] inactive [at 17.4 µM] | Potency [8] | Potency [9] | outcome [10] | Potency [11] | Potency [12] | Potency [13] | Potency [14] | Potency [15] | Potency [16]

COc1cccc(C)c1C(=O)O[C@@H]1C[C@H](O[C@H]2[C@H](O)C[C@H](O[C@@H]3CCC[C@H]4[C@H]3C=C[C@@H]3CCCC/C=C/[C@H]5C=C(C(=O)O)[C@@H](C)C[C@@]56OC(=O)C(=C6O)OC(=O)[C@@]34C)O[C@@H]2C)O[C@H](C)[C@H]1O
inactive: max response [1] -2.06% | max response [2] -11.9% | outcome [3] | max response [4] 6.21% | outcome [5] | outcome [6] inactive [at 9.27 µM] | outcome [7] inactive [at 9.27 µM] | activity change, negative = cytotoxicity [8] 10.8% [at 11.6 µM] | activity change, negative = cytotoxicity [9] 3.73% [at 11.6 µM] | activity change, negative = cytotoxicity [10] 10.4% [at 11.6 µM] | activity change, negative = cytotoxicity [11] 4.28% [at 11.6 µM] | activity change, negative = cytotoxicity [12] 1.33% [at 11.6 µM] | activity change, negative = cytotoxicity [13] 3.45% [at 11.6 µM] | activity change, negative = cytotoxicity [14] -0.859% [at 11.6 µM] | activity change, negative = cytotoxicity [15] 2.5% [at 11.6 µM] | activity change, negative = cytotoxicity [16] 9.36% [at 11.6 µM]

NC(=O)[C@H](Cc1ccccc1)NC(=O)[C@H](CCCN=C(N)N)NC(=O)C12CC3CC(CC(C3)C1)C2
inactive: max response [1] -2.98% | max response [2] -11.4% | outcome [3] | outcome [4] | outcome [5] | outcome [6] inactive [at 9.27 µM] | outcome [7] inactive [at 9.27 µM] | activity change, negative = cytotoxicity [8] 15.1% [at 11.6 µM] | activity change, negative = cytotoxicity [9] 15.6% [at 11.6 µM] | activity change, negative = cytotoxicity [10] 5.13% [at 11.6 µM] | activity change, negative = cytotoxicity [11] 7.15% [at 11.6 µM] | activity change, negative = cytotoxicity [12] 9.3% [at 11.6 µM] | activity change, negative = cytotoxicity [13] 9.9% [at 11.6 µM] | activity change, negative = cytotoxicity [14] 17.3% [at 11.6 µM] | activity change, negative = cytotoxicity [15] -0.378% [at 11.6 µM] | activity change, negative = cytotoxicity [16] 5.55% [at 11.6 µM]

Nc1c(-c2ccccc2)nc(Cl)c2c(O)n[nH]c(=O)c12
inactive: outcome [1] | max response [2] -7.38% | outcome [3] | max response [4] 9.61% | outcome [5] | outcome [6] | outcome [7] | Potency [8] | Potency [9] | outcome [10] | Potency [11] | Potency [12] | Potency [13] | Potency [14] | Potency [15] | Potency [16]

C/C=C(\C)C(=O)OCC1OC(OCC2OC(OC3(CO)OC(CO)C(O)C3O)C(O)C(O)C2O)C(O)C(O)C1O (stereo not given)
inactive: max response [1] -0.798% | max response [2] -3.28% | outcome [3] | outcome [4] | outcome [5] | outcome [6] inactive [at 17.4 µM] | outcome [7] inactive [at 17.4 µM] | Potency [8] | Potency [9] | outcome [10] | Potency [11] | Potency [12] | Potency [13] | Potency [14] | Potency [15] | Potency [16]

CN(C)CCC[C@]1(c2ccc(F)cc2)OCc2cc(C#N)ccc21
inactive: max response [1] 1.86% | max response [2] -1.92% | outcome [3] | max response [4] -2.48% | outcome [5] | outcome [6] | outcome [7] | Potency [8] | Potency [9] | outcome [10] | Potency [11] | Potency [12] | Potency [13] | Potency [14] | Potency [15] | Potency [16]

C[C@@H]1O[C@@H](O[C@H]2[C@@H]3C=CO[C@@H](O[C@@H]4O[C@H](CO)[C@@H](O)[C@H](O)[C@H]4O)[C@@H]3[C@@]3(CO)O[C@@H]23)[C@H](O)[C@H](OC(=O)/C=C/c2ccc(O)c(O)c2)[C@H]1O
inactive: max response [1] 2.8% | max response [2] 1.13% | outcome [3] | max response [4] -0.915% | outcome [5] | outcome [6] inactive [at 17.4 µM] | outcome [7] inactive [at 17.4 µM] | Potency [8] | Potency [9] | outcome [10] | Potency [11] | Potency [12] | Potency [13] | Potency [14] | Potency [15] | Potency [16]

COc1ccc(C2(O)c3ccccc3NC(=O)C2OC)cc1 (stereo not given)
inactive: max response [1] -6.47% | max response [2] 1.57% | outcome [3] | max response [4] 5.23% | outcome [5] | outcome [6] | outcome [7] | Potency [8] | Potency [9] | outcome [10] | Potency [11] | Potency [12] | Potency [13] | Potency [14] | Potency [15] | Potency [16]
